# Reference: the supplement of paper PMC11732987, “Enantioselective OTUD7B fragment discovery through chemoproteomics screening and high-throughput optimisation” (Communications Chemistry, 2025)
# A number with no mark means an inactive call.
# Key:
# Assay in all cases: log2 ratio of Biotin-Ahx-Ub-VS probe labelling (fragment/DMSO); higher = less target engagement (more negative = stronger competition), active = hit call of the paper (q ≤ 0.05, log2 ratio ≤ -1)
# Details in all cases: compound concentration: 200 uM; treatment time: 3 h
# OTUD6B = target: T1, OTUD6B (UniProt Q8N6M0)
# T1 sequence (whole entry): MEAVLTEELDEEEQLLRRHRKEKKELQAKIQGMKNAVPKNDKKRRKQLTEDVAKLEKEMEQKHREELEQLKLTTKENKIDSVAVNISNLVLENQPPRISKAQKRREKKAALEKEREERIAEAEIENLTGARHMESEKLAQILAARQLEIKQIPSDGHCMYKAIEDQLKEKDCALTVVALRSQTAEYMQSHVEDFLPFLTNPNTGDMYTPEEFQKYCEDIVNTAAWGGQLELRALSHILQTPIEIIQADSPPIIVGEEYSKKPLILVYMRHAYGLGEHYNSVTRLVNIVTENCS
# Summary of the method: (§1)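 Average log2 ratios of fragment over vehicle were obtained by unpaired t-test from global-median-normalised Spectronaut label-free quantities. Proteins with ≥2 unique peptides were included. HEK293T lysate (495 µg per sample) was treated in triplicate with fragment at 200 µM or vehicle for 3 h, then with Biotin-Ahx-Ub-VS at 0.5 µM final for 1 h, and labelled DUBs were NeutrAvidin-enriched and run by diaPASEF LC-MS/MS.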
# OTUD7B = target: T2, OTUD7B (UniProt Q6GQQ9)
# T2 sequence (whole entry): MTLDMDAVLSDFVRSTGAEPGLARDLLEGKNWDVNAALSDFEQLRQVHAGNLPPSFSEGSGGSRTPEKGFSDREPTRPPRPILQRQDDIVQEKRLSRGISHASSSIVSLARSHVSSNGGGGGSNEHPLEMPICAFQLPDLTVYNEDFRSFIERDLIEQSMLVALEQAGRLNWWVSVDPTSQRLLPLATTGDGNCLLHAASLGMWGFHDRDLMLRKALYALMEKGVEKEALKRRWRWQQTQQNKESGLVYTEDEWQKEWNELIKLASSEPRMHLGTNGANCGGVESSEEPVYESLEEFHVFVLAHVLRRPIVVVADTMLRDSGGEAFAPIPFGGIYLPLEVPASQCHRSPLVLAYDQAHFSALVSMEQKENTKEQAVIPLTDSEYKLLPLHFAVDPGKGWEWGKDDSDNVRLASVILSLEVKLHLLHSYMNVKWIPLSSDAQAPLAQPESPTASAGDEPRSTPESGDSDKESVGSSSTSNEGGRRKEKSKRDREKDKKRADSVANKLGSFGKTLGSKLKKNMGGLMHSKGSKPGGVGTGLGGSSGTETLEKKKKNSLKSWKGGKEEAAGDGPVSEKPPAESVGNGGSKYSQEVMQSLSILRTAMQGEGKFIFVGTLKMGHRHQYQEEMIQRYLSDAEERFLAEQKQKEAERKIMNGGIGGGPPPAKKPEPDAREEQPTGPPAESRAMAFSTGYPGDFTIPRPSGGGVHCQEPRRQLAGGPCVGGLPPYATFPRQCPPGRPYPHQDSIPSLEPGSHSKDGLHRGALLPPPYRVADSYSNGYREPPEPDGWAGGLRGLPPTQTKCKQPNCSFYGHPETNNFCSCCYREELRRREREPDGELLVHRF
# Summary of the method: as §1
# PRPF8 = PRPF8 (UniProt Q6P2Q9)
# Summary of the method: as §1
# PSMD7 = target: T3, PSMD7 (UniProt P51665)
# T3 sequence (whole entry): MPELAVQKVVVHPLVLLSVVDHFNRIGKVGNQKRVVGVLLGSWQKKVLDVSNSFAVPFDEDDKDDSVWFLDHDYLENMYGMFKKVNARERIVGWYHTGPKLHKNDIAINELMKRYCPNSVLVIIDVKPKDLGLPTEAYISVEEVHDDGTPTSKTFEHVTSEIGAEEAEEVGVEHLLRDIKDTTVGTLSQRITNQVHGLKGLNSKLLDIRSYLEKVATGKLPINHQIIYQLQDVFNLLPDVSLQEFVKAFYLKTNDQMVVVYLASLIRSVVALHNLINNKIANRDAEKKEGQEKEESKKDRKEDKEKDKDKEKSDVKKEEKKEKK
# Summary of the method: as §1
# UCHL1 = UCHL1 (UniProt P09936)
# Summary of the method: as §1
# UCHL3 = target: T4, UCHL3 (UniProt P15374)
# T4 sequence (whole entry): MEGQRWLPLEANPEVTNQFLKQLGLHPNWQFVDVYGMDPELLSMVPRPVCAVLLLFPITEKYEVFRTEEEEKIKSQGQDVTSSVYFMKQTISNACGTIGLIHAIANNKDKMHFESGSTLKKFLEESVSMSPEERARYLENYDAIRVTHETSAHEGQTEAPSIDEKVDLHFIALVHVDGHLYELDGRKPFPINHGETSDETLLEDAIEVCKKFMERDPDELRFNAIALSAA
# Summary of the method: as §1
# UCHL5 = target: T5, UCHL5 (UniProt Q9Y5K5)
# T5 sequence (whole entry): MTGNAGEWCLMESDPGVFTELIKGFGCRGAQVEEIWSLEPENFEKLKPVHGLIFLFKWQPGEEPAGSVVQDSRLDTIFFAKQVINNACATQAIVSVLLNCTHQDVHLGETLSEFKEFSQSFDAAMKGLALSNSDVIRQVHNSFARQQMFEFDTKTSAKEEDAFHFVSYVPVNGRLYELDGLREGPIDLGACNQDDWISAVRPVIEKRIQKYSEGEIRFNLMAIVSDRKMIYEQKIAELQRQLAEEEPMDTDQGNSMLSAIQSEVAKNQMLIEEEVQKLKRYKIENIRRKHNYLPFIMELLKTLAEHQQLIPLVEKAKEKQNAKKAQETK
# Summary of the method: as §1
# USP10 = USP10 (UniProt Q14694)
# Summary of the method: as §1
# USP15 = target: T6, USP15 (UniProt Q9Y4E8)
# T6 sequence (whole entry): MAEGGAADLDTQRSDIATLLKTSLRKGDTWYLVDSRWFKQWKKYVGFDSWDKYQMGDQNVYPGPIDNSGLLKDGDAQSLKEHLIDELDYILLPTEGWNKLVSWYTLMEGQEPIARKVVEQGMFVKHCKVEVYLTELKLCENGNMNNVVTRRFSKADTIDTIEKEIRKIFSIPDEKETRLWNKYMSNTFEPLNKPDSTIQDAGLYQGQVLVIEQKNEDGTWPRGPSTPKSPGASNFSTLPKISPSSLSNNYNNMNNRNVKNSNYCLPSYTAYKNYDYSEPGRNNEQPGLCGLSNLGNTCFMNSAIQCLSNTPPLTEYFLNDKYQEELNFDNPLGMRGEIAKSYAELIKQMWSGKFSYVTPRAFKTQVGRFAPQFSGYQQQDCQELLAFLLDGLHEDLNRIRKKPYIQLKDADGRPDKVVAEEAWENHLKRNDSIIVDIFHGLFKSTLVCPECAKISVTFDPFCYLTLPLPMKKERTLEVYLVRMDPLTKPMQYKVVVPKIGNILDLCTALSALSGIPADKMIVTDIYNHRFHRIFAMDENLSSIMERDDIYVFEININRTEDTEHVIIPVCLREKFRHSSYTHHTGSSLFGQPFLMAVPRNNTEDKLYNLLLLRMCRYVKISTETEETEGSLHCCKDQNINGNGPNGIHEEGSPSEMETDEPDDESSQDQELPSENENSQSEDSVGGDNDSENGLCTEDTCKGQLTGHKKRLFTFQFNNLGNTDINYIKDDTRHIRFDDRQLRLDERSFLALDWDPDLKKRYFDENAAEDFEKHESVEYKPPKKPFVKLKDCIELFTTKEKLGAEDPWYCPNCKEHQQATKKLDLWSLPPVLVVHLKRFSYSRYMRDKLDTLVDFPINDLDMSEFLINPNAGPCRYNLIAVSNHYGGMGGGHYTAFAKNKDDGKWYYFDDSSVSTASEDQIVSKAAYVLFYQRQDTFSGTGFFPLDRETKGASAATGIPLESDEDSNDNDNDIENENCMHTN
# Summary of the method: as §1
# USP16 = USP16 (UniProt Q9Y5T5)
# Summary of the method: as §1
# Sequence of UCHL1 (P09936 whole entry, looked up): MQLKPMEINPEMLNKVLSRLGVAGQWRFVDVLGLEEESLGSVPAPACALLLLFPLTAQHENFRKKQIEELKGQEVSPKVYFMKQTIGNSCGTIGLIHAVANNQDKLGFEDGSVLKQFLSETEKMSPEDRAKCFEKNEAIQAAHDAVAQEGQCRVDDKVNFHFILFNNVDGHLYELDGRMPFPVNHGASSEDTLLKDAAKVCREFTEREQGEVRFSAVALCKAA
# Sequence of USP16 (Q9Y5T5 whole entry, looked up): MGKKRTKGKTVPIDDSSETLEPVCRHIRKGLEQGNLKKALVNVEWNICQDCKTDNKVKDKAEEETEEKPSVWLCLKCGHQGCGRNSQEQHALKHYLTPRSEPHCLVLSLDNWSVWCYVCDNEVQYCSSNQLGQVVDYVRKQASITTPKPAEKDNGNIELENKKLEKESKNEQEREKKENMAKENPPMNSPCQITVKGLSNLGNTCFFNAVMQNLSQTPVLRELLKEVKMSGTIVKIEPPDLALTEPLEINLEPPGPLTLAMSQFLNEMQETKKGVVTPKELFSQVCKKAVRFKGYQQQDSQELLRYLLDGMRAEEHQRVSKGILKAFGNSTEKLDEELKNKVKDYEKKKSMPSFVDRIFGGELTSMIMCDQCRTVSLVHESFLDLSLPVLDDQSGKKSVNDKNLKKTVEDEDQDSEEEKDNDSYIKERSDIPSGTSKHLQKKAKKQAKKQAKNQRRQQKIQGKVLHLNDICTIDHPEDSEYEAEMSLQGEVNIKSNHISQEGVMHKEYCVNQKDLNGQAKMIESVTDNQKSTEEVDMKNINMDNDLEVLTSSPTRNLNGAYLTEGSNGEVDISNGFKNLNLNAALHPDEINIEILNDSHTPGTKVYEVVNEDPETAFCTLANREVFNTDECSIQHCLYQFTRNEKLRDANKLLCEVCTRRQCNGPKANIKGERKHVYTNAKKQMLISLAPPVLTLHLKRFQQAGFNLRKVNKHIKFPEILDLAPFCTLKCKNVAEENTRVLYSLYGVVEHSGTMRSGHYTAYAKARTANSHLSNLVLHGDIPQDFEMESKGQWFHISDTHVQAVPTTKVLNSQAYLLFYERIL
# Sequence of USP10 (Q14694 whole entry): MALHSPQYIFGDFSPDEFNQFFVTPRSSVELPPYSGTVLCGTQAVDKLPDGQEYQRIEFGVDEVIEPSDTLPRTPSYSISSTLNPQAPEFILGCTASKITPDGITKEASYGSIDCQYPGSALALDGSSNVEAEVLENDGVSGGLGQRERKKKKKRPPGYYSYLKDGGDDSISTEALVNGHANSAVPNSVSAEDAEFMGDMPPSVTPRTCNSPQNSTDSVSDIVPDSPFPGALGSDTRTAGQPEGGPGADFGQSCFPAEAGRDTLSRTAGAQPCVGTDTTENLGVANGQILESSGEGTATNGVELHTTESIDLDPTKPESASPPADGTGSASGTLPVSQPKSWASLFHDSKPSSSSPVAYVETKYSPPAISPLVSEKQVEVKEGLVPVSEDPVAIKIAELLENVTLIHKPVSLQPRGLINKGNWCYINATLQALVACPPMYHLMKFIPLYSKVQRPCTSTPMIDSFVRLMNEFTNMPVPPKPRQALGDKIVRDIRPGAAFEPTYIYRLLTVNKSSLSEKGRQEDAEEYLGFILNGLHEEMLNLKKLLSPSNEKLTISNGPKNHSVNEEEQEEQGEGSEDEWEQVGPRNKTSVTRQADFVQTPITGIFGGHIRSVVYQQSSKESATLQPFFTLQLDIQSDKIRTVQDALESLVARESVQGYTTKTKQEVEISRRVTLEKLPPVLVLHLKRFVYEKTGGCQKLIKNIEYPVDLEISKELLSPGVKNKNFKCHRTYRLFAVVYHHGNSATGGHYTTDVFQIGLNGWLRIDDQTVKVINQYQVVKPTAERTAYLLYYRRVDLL
compound,measurement,setting,value
Cc1n[nH]c2c1CN(C(=O)CCl)CC2,log2 ratio of Biotin-Ahx-Ub-VS probe labelling,OTUD6B,-0.715
same,log2 ratio of Biotin-Ahx-Ub-VS probe labelling,OTUD7B,-1.53 (active)
same,log2 ratio of Biotin-Ahx-Ub-VS probe labelling,PRPF8,0.0355
same,log2 ratio of Biotin-Ahx-Ub-VS probe labelling,PSMD7,-0.368
same,log2 ratio of Biotin-Ahx-Ub-VS probe labelling,UCHL1,-1.15
same,log2 ratio of Biotin-Ahx-Ub-VS probe labelling,UCHL3,-0.699
same,log2 ratio of Biotin-Ahx-Ub-VS probe labelling,UCHL5,-0.886
same,log2 ratio of Biotin-Ahx-Ub-VS probe labelling,USP10,-0.519
same,log2 ratio of Biotin-Ahx-Ub-VS probe labelling,USP15,-0.982
same,log2 ratio of Biotin-Ahx-Ub-VS probe labelling,USP16,-0.207
